“And” between values parts separate entries of the source, which are not always exact repeats. Equal entries are not always repeated. Out of some 16,000 compounds screened, about 5,700 (36%) were called active. Another 24% or so got no clear call; they are omitted. The call rests on the fitted dose curve; in most records, active means well fitted curve in the direction sought with a large enough effect; inconclusive means small, poorly fitted or top-dose-only effect, or effect the other way; inactive means no such curve, though single readings can be large or run the other way. The list shows a part of the results. The source holds several records for some structures; these can differ, active in one and inactive in another.

What is called AC50 is the concentration giving half of the maximal activity seen.
On the % scale 0 is the no-effect control and ±100 the full control effect.

Cytochrome P450 1A2 (Homo sapiens), sequence (P05177 whole entry, looked up): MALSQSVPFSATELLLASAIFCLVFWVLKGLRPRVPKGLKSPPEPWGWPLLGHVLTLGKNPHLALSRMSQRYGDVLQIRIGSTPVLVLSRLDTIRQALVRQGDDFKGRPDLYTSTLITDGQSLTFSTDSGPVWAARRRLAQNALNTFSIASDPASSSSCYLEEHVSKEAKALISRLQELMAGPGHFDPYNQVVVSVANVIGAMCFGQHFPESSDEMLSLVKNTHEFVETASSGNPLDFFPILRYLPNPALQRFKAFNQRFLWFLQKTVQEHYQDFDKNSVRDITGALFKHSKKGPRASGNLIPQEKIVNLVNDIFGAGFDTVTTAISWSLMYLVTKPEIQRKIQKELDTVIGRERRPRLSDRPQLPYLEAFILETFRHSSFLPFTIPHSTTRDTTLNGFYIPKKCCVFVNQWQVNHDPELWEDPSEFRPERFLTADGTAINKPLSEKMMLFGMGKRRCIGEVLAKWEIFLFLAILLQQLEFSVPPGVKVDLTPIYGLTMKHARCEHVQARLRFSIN

This assay addresses Cytochrome P450 1A2 (Homo sapiens) (UniProt P05177). As to the kind of experiment: Cytochrome panel assay with activity outcomes. The conditions noted are these: recombinant CYP, pro-luciferin dealkylation, luminescence, p450-cyp1a2; series mostly up to 57.1 µM.
As to `CCc1c2c(nc3cccc(OC)c13)OC(CC)C2` (stereo not given), the AC50 is 2 µM (active).

`C#CCCCCCCCCCCCCCCCC(=O)O`: the AC50 is 6.31 µM (active).

Take `N#Cc1c(-n2ccnc2)cccc1-n1ccnc1`: the AC50 was 2.51 µM (active).

On to `Cc1cc(C(=O)CC#N)c(C)n1CC(F)(F)F`, for which the AC50 is 15.8 µM (active).

For `CCOC(=O)c1cncc(C(=O)O)c1`, the AC50 result was “inactive”.

For the compound `O=c1cc(CN2CCN(c3ccc(F)cc3)CC2)c2cc3c(cc2o1)CCCC3`, the AC50 entry was “inactive”.

Consider `O=C(CSCc1ccccc1)Nc1ccc(S(=O)(=O)N2CCOCC2)cc1`, for which the AC50 result was “inactive”.

`FC(F)(F)c1ccccc1-c1cc(NCc2ccccc2)ncn1`: the AC50 was 12.6 µM (active).

For the compound `CC1CC2(CCCCC2)N2C(=O)C(=O)c3cccc1c32` (stereo not given), the AC50 is 2.24 µM (active).

In the case of `CCCn1nnnc1-c1cc(Cl)cc(Cl)c1`, the AC50 is 2.82 µM (active).

`CC(C)(Oc1ccc(Cl)cc1)C(=O)Nc1ccncc1`: the AC50 is 20 µM (active).

`C/C(CCN1CCCc2nc(C)c(C)cc21)=N\OC[C@@H](C)[C@H](OCc1ccccc1)C(C)C`: the activity, negative = inhibition was -3.05% [at 11.4 µM] (inactive).

With `COc1cc2c(cc1C(F)(F)F)N(C(=O)Nc1cc(F)cc(-c3cccnc3)c1)CC2`, the AC50 was 0.316 µM (active).

In the case of `COCCNC(=O)c1onc(CSc2cccc(Cl)c2)c1C(=O)O`, the AC50 result is “inactive”.

With `CC(C)NC[C@@H](O)COc1ccc(COCCOC(C)C)cc1`, the AC50 result is “inactive”.

Consider `COc1ccc2c(=O)cc(-c3ccncc3)oc2c1OC`, for which the AC50 is 1.58 µM (active).

As to `CC(NC(=O)CSc1nc(=O)cc(N)n1CCc1ccccc1)c1ccccc1` (stereo not given), the AC50 entry was “inactive”.

On to `CC(C)NC(=O)CC(=O)N/N=C/c1ccc(F)cc1`, for which the AC50 is 15.8 µM (active).

As for `COc1cc(NS(=O)(=O)c2ccc(N)cc2)nc(OC)n1`, the AC50 entry was “inactive”.

As to `NC1=NC2(CCCCC2)N=C(Nc2ccc(F)cc2F)N1`, the AC50 entry is “inactive”.

Consider `COC(=O)C/C=C\[C@@H](C)[C@@H](/C=N\O[C@@H](C)c1cn([C@H]2COC[C@H]2O)nn1)OC`, for which the activity, negative = inhibition is 9.97% [at 11.4 µM] (inactive).

Take `C[C@@H]1c2cccc(O)c2C(O)=C2C(=O)[C@@]3(O)C(O)=C(C(N)=O)C(=O)[C@@H](N(C)C)[C@@H]3[C@@H](O)[C@@H]21`: the AC50 entry was “inactive”.

With `C=C(NC(=O)C(=C)NC(=O)c1csc(C2=N[C@@H]3c4csc(n4)[C@@H]4NC(=O)c5csc(n5)[C@@H]([C@](C)(O)[C@H](C)O)NC(=O)[C@@H]5CSC(=N5)/C(=C/C)NC(=O)[C@@H]([C@H](C)O)NC(=O)c5csc(n5)[C@]3(CC2)NC(=O)[C@@H](C)NC(=O)C(=C)NC(=O)[C@@H](C)NC(=O)[C@@H]([C@@H](C)CC)N[C@H]2C=Cc3c([C@H](C)O)cc(nc3[C@@H]2O)C(=O)O[C@H]4C)n1)C(N)=O`, the activity, negative = inhibition was -6.72% [at 25.6 µM] (inactive).

In the case of `CC1CCC(=NNC(=O)Cc2ccccc2)CC1` (stereo not given), the AC50 result was “inactive”.

Take `CC(=O)N1CCC2(CC1)CN(c1ccccn1)C2`: the AC50 result is “inactive”.

For the compound `N[C@H](Cn1ccc(=O)n(Cc2ccccc2C(=O)O)c1=O)C(=O)O`, the AC50 result is “inactive”.

Turning to `COC(=O)Cn1cnc(=O)c(C#N)c1/C=C/N(C)C`, the AC50 entry is “inactive”.

Consider `O=c1onc2cnc3ccccc3n12`, for which the half-maximal activity concentration (AC50) was 2.51 µM (active).

As to `C/C(CC(=O)NC1CCCC1)=N\NC(=O)Cc1cccs1`, the AC50 result was “inactive”.

Turning to `O=C(NNS(=O)(=O)c1cc(Cl)cc(Cl)c1)c1sccc1-n1cccc1`, the AC50 is 2 µM (active).

`Nc1nc(N)nc(CCCc2nc(N)nc(N)n2)n1`: the activity, negative = inhibition is -16.3% [at 11.4 µM] (inactive).

Turning to `CCC(=O)NC(=S)Nc1ccc(S(=O)(=O)NC(C)=O)cc1`, the AC50 result was “inactive”.

For the compound `Cc1ccc(C)c(N2CCN(C(=O)C3CCN(S(=O)(=O)c4cccc5nsnc45)CC3)CC2)c1`, the AC50 entry is “inactive”.

In the case of `c1ccc(CN(CC2=NCCN2)c2ccccc2)cc1`, the AC50 result was “inactive”.

In the case of `CS(=O)(=O)N1CCC2(CCN(Cc3nccs3)CC2)CC1`, the AC50 result was “inactive”.

On to `CC(=NCCN1CCN(C(=S)Nc2ccccc2)CC1)C1=C(O)CC(C)(C)CC1=O`, for which the AC50 result was “inactive”.

Consider `COc1ccc(CNc2ncncc2-c2ccccc2C)c(OC)c1`, for which the AC50 was 10 µM (active).

Consider `c1csc(CNc2ccnc(-c3ccoc3)n2)c1`, for which the concentration at half-maximal activity (AC50) is 1 µM (active).

In the case of `O=S(=O)(NC1CCN(Cc2ccccc2)CC1)c1cccc2cccnc12`, the AC50 result is “inactive”.

For the compound `COc1cccc(C2=CC(c3ccccc3)n3nnnc3N2)c1` (stereo not given), the AC50 was 1.12 µM (active).

Take `CCNc1ncc2nc(-c3ccccc3)c(=O)n(Cc3cccs3)c2n1`: the AC50 is 0.316 µM (active).

On to `CCOc1cccc(NC(=O)CSc2nc(C)c3c(c2C#N)CCCC3)c1`, for which the AC50 result was “inactive”.

In the case of `O=c1c(-c2cccs2)nc2cncnc2n1C1CC1`, the AC50 is 2.51 µM (active).

`N/C(=N\O)c1cn([C@@H]2O[C@@H](CO)[C@H](O)[C@@H]2O)c2ncnc(NO)c12`: the activity, negative = inhibition is -18.7% [at 2.29 µM] (inactive).

In the case of `O=C(COc1ccccc1)Nc1cc(C(F)(F)F)ccc1N1CCCC1`, the AC50 was 2 µM (active).

In the case of `O=c1c(CCc2ccccc2)nc2cncnc2n1-c1ccccc1`, the AC50 is 15.8 µM (active).

For the compound `O=C1C[C@@H](O)[C@@H](O)[C@H]2[C@@H]3C(=O)N(Cc4ccc5c(c4)OCO5)C(=O)[C@@H]3CC[C@H]12`, the activity, negative = inhibition was -14.6% [at 11.4 µM] (inactive) and 4.43% [at 11.4 µM] (inactive).

In the case of `CCN(CC)C(=S)SSC(=S)N(CC)CC`, the AC50 is 6.31 µM (active) and 1.58 µM (active).

As to `O=P(O)(CCP(=O)(O)c1ccccc1)c1ccccc1`, the activity, negative = inhibition is -14.2% [at 11.4 µM] (inactive).

On to `CCCCc1nc(SCC(=O)Nc2ncccn2)n[nH]1`, for which the AC50 result is “inactive”.

For `CO[C@H]1C=CO[C@]2(C)Oc3c(C)c(O)c4c(O)c(c5c(c4c3C2=O)NC2(CCN(CC(C)C)CC2)N=5)=NC(=O)C(C)=CC=C[C@@H](C)[C@@H](O)[C@@H](C)[C@@H](O)[C@@H](C)[C@@H](OC(C)=O)[C@@H]1C`, the activity, negative = inhibition is -11.4% [at 25.6 µM] (inactive).

For `Cc1noc(C)c1C(=O)N1CCC2(CCCN(Cc3ccc(C#N)cc3)C2)CC1`, the AC50 result was “inactive”.

As for `Nc1nc(-c2cccs2)cs1`, the AC50 is 7.08 µM (active) and the activity, negative = inhibition is -30.1% [at 2.29 µM] (inactive).

On to `Cc1ccc(S(=O)(=O)O[C@H]2C[C@@H](C(C)(C)C)CC[C@@H]2c2ccccc2)cc1`, for which the activity, negative = inhibition is -22.8% [at 2.29 µM] (inactive).

Consider `CCOC(=O)N1CCN(c2nc(-c3ccco3)cc(C(F)(F)F)n2)CC1`, for which the AC50 was 0.501 µM (active).

As to `Clc1ccc(COn2c(-c3ccccc3)nc3ccccc32)cc1`, the AC50 was 1.58 µM (active).

Turning to `O=C(NC(=S)Nc1ccc(Oc2ccc(Cl)cc2)cc1)c1ccccc1`, the AC50 result was “inactive”.

Regarding `COc1cc(N=c2ssnc2Cl)cc(OC)c1OC`, the AC50 was 3.16 µM (active).

In the case of `FC(F)(F)c1ccccc1-c1cncnc1NCc1cccnc1`, the AC50 is 20 µM (active).

Consider `CNc1csc(C)c(C)c1=O`, for which the AC50 is 10 µM (active).

Take `CCOC(=O)c1nn(-c2ccccc2)c(-c2ccccc2)c1C(=O)c1ccccc1`: the AC50 result is “inactive”.

On to `Cc1ccc(-c2cc(C(F)F)n3ncc(C(=O)Nc4c(C)nn(Cc5c(Cl)cccc5Cl)c4C)c3n2)cc1`, for which the AC50 result is “inactive”.

As to `N[C@@H](Cc1ccc(O)c(O)c1)C(=O)O`, the AC50 entry was “inactive”.

Regarding `CCc1cccc2c(C=C(C#N)C#N)cn(CC(=O)N3CCCCC3)c12`, the AC50 entry is “inactive”.

For `CNc1oc(C)nc1S(=O)(=O)c1ccc(C)cc1`, the AC50 entry was “inactive”.

Consider `COCCCNCCCCOc1c(Cl)cc(C)cc1Br`, for which the AC50 is 0.562 µM (active).

As to `CCOC(=O)CSc1cc(CS(=O)c2ccc(Cl)cc2)nc(-c2ccccc2)n1` (stereo not given), the concentration at half-maximal activity (AC50) was 10 µM (active).

For `CS(=O)(=O)N1CCC2(CC1)CN(c1cccc(-c3ccccc3)c1)C2`, the AC50 is 5.01 µM (active).

For the compound `CCOc1ccc(-n2c(N)c(C(=O)NCc3cccnc3)sc2=S)cc1`, the AC50 result was “inactive”.

As to `O=c1cnc2cnc(N3CCOCC3)nc2n1C[C@H]1CCCO1`, the AC50 was 10 µM (active).

With `O=C1[C@@H]2[C@@H](C(=O)N1c1ccc(OCc3ccccc3)cc1)[C@@H]1c3ccccc3[C@@H]2[n+]2ccccc21`, the activity, negative = inhibition is -19.6% [at 11.4 µM] (inactive).

As to `c1cncc(CNc2ccnc(-c3ccc4c(c3)OCO4)n2)c1`, the half-maximal activity concentration (AC50) is 0.126 µM (active).

Regarding `CCCC(=O)Nc1ccc(C(=O)NNC(=S)NC(=O)c2cccs2)cc1`, the AC50 entry was “inactive”.

Consider `c1csc(CNc2cc(-c3ccoc3)ncn2)c1`, for which the AC50 was 2 µM (active).

On to `O=c1onc2n1-c1cc(Br)ccc1OC2`, for which the AC50 was 0.794 µM (active).

Turning to `Cc1ccc(NC(=O)CN2CCC(NC(=O)Cc3ccccc3)CC2)cc1C`, the AC50 result was “inactive”.

`COc1ccc(CCCC(=O)NC2CCCCC2)cc1`: the AC50 was 25.1 µM (active).

Regarding `CC(C)(C)NC[C@H](O)COc1cccc2c1CCC(=O)N2`, the AC50 result was “inactive”.

As to `Cc1ccc(NC(=S)c2nc3ccccc3s2)cc1`, the AC50 is 0.562 µM (active).

Turning to `O=C(c1ccncc1)N1CCC2(CC1)CN(c1ccccc1)C2`, the AC50 entry was “inactive”.

For the compound `COc1ccc(C(=O)Nc2cc(OC)cc(OC)c2)cc1`, the AC50 was 12.6 µM (active).

As for `COc1cccc(-c2cc(NCc3ccc(OC)cc3OC)ncn2)c1`, the AC50 was 2 µM (active).

In the case of `COc1ccc(S(=O)(=O)N2CC3C4C=CC(C4)C3C2)cc1` (stereo not given), the AC50 result is “inactive”.

In the case of `OC(c1ccccc1)(c1ccc(F)cc1)C(c1ccccc1)N1CCOCC1` (stereo not given), the AC50 entry is “inactive”.

For `COc1ccc(OC)c(C2C(C(=O)Nc3nc4ccccc4s3)=C(C)NC3=C2C(=O)CCC3)c1` (stereo not given), the AC50 was 1.41 µM (active).

For the compound `CCCCCN(CCCCC)C(=O)[C@H](CCC(=O)O)NC(=O)c1ccc(Cl)c(Cl)c1`, the AC50 entry is “inactive”.

For the compound `C[C@@]12C=CC(=O)C=C1CC[C@@H]1[C@@H]2[C@H](O)C[C@]2(C)[C@@H]1CC[C@]2(O)C(=O)CO`, the activity, negative = inhibition is -4.7% [at 25.6 µM] (inactive).

Regarding `OC[C@@H]1O[C@@H](n2cnc3c(NC4CCCC4)ncnc32)[C@H](O)[C@H]1O`, the AC50 result was “inactive”.

Regarding `CCOc1ccc2nc(C)cc(Nc3ccc4c(c3)OCCO4)c2c1`, the AC50 is 4.47 µM (active).

For `COc1ccc(Oc2nc3ccccc3nc2C(F)(F)F)cc1`, the half-maximal activity concentration (AC50) was 1.12 µM (active).

With `Fc1ccc(Nc2ccnc(-c3ccoc3)n2)cc1`, the AC50 was 1 µM (active).

`O=C1c2ccccc2NC(c2ccc(F)cc2)N1Cc1ccco1` (stereo not given): the AC50 is 25.1 µM (active).

`COc1ccc([C@@H]2CC(=O)c3c(O)cc(O[C@H]4O[C@@H](CO[C@H]5O[C@@H](C)[C@@H](O)[C@@H](O)[C@@H]5O)[C@@H](O)[C@@H](O)[C@@H]4O)cc3O2)cc1O`: the AC50 result was “inactive”.

Regarding `Cc1ccc(-c2nc3c(=O)n(C)c4ccccc4c3o2)cc1`, the AC50 is 0.398 µM (active).

For the compound `COC(=O)[C@@]1(Cc2ccc(OC)cc2)[C@H]2c3cc(C(=O)N4CCCC4)n(Cc4ccc(C(F)(F)F)nc4)c3C[C@H]2CN1C(=O)c1ccccc1`, the AC50 result is “inactive”.

As for `O=C(NCC1CCCO1)c1cc(-c2ccc(Cl)cc2Cl)on1` (stereo not given), the concentration at half-maximal activity (AC50) was 2.51 µM (active).

As to `COc1ccc2[nH]cc(CCNc3ccnc(-c4ccc5c(c4)OCO5)n3)c2c1`, the AC50 is 0.631 µM (active).

On to `C=C(C)COc1ccc(-c2n[nH]c(C)c2-c2ccc(OC)cc2)c(O)c1`, for which the AC50 is 14.1 µM (active).

Regarding `O=C(CCCn1c(=S)[nH]c2ccc(Br)cc2c1=O)NCC1CCCO1` (stereo not given), the AC50 was 4.47 µM (active).

The values above are taken from PubChem BioAssay AID1851 (National Center for Advancing Translational Sciences (NCATS), 2009).
